Laboratory results taken from ChEMBL document CHEMBL4513146, “CO-ADD screening of Karazin Kharkiv National University (Ukraine) compounds”.
Results with a measured potency or affinity are listed apart.

How the values were obtained:
Staphylococcus aureus = details: Concentration 32 ug.mL-1;; ASSAY_TEST Inhibition of Bacterial Growth; detection method Absorption (OD600); MEDIA CAMHB; plate type 384well; NBS; CORNING #3640; time 18 hr
Escherichia coli = details: Concentration 32 ug.mL-1;; ASSAY_TEST Inhibition of Bacterial Growth; detection method Absorption (OD600); MEDIA CAMHB; plate type 384well; NBS; CORNING #3640; time 18 hr

SMILES: CCCCOc1ccc(-c2cc3c4nnc(SCC(=O)Nc5c(C)cccc5C)n4ccn3n2)cc1
- Inhibition (Staphylococcus aureus): -7.16%
- Inhibition (Escherichia coli): -10.46%

SMILES: CC(=O)c1ccc(NC(=O)Cn2nc3c(SC4CCCCC4)nccn3c2=O)cc1
- Inhibition (Staphylococcus aureus): 3.51%
- Inhibition (Escherichia coli): -2.6%

SMILES: Cc1ccc(-c2cc3c4nn(CC(=O)NCc5ccccc5)c(=O)n4ccn3n2)cc1C
- Inhibition (Staphylococcus aureus): -8%
- Inhibition (Escherichia coli): -9.14%

SMILES: CCC(C)NC(=O)Cn1c(=O)c2nnc(C)n2c2ccccc21 (centres undefined)
- Inhibition (Staphylococcus aureus): 9.8%
- Inhibition (Escherichia coli): -2.5%

SMILES: O=C(Cn1nc2c(Oc3ccccc3)nccn2c1=O)Nc1ccccc1F
- Inhibition (Staphylococcus aureus): 6.14%
- Inhibition (Escherichia coli): -2.38%

SMILES: Cc1ccccc1Oc1nccn2c(=O)n(CC(=O)Nc3ccc(F)cc3F)nc12
- Inhibition (Staphylococcus aureus): 15.72%
- Inhibition (Escherichia coli): 1.95%

SMILES: COc1ccc(CCn2c(=O)c3sccc3n3c(=O)n(Cc4ccccc4Cl)nc23)cc1OC
- Inhibition (Staphylococcus aureus): 1.03%
- Inhibition (Escherichia coli): -4.64%

SMILES: O=C(Cn1nc2ccc(SC3CCCCC3)nn2c1=O)NCc1ccc(Cl)cc1
- Inhibition (Staphylococcus aureus): 6.56%
- Inhibition (Escherichia coli): -1.29%

SMILES: COc1ccc(-c2cc3c4nnc(CCC(=O)NCc5ccc(OC)cc5OC)n4ccn3n2)cc1
- Inhibition (Staphylococcus aureus): 16.19%
- Inhibition (Escherichia coli): 5.82%

SMILES: O=c1c2nnc(SCc3ccccc3F)n2ccn1-c1ccc(Br)cc1
- Inhibition (Staphylococcus aureus): 14.85%
- Inhibition (Escherichia coli): -2.34%

SMILES: COc1ccc(CNC(=O)Cn2nc3c(Oc4cccc(C)c4C)nccn3c2=O)cc1
- Inhibition (Staphylococcus aureus): -12.87%
- Inhibition (Escherichia coli): 0.86%

SMILES: Cc1ccc(-c2ccc3nnc(CCC(=O)NCc4cccc(Br)c4)n3n2)cc1
- Inhibition (Staphylococcus aureus): 12.72%
- Inhibition (Escherichia coli): -0.13%
